Source: PubChem BioAssay (Tox21)
Where “and” joins values, the source holds several entries; their conditions need not be identical. Equal entries are not always repeated. Inconclusive results are not listed. More than one record can exist for a structure, and the calls need not agree. Calls of active or inactive are those of the source. Unless noted, the call rests on the fitted dose curve.

Experiments:
[1] = Nuclear factor erythroid 2-related factor 2/antioxidant responsive element (Nrf2/ARE) small molecule agonists: qHTS cell viability counter screen in human keratinocytes (AID 1919968; active means well fitted curve in the direction sought with a large enough effect in the repeat runs; an effect the other way counts as inactive or inconclusive; further: nearly all actives have a fitted effect of over 55% in size)
Method in brief: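 Fluorescence read-out from CellTiter-Fluor after 1 h at 37 C. Wells held HaCaT-derived ARE-luciferase reporter cells (1,500/well) treated 23 h with DMSO-dissolved compounds. Run in the same wells as the luciferase agonist read.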

[2] = Nuclear factor erythroid 2-related factor 2/antioxidant responsive element (Nrf2/ARE) small molecule agonists: luciferase reporter gene qHTS assay in human keratinocytes (AID 1919969); further: nearly all actives have a fitted effect of over 35% in size; further: potency means the concentration at half of the fitted maximal effect
[3] = biological target: Gonadotropin-releasing hormone receptor (Homo sapiens) (UniProt P30968); assay: Human gonadotropin-releasing hormone receptor (GnRHR) small molecule agonists, calcium flux assay in GnRHR-HEK293 cells (AID 1920063); further: nearly all actives have a fitted effect of over 35% in size
Sequence of Gonadotropin-releasing hormone receptor (Homo sapiens) (P30968 whole entry, looked up): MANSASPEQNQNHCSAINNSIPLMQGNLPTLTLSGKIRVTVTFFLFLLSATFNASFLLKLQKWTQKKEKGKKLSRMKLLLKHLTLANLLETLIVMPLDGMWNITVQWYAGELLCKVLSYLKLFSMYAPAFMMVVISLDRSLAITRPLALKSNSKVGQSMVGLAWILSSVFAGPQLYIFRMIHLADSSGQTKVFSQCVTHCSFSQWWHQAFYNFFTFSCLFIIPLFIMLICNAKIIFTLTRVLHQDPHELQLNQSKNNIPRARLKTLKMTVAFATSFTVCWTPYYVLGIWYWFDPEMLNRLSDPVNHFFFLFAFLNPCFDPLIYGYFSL
Method in brief: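 Calcium-dye fluorescence, Ex/Em=480/540, recorded every 1 sec over 3 min after compound addition to GnRHR-HEK293 cells. Cells had been seeded 18 hours earlier and dye-loaded for 1 hour at 37 C. Fifteen concentrations, triplicates.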

[4] = biological target: KiSS-1 receptor (Homo sapiens) (UniProt Q969F8); assay: Human kisspeptin (KISS1R) small molecule agonists, calcium flux assay in KISS1R-HEK293 cells (AID 1920064; active means well fitted curve in the direction sought with a large enough effect in the repeat runs; an effect the other way counts as inactive or inconclusive)
Sequence of KiSS-1 receptor (Homo sapiens) (Q969F8 whole entry, looked up): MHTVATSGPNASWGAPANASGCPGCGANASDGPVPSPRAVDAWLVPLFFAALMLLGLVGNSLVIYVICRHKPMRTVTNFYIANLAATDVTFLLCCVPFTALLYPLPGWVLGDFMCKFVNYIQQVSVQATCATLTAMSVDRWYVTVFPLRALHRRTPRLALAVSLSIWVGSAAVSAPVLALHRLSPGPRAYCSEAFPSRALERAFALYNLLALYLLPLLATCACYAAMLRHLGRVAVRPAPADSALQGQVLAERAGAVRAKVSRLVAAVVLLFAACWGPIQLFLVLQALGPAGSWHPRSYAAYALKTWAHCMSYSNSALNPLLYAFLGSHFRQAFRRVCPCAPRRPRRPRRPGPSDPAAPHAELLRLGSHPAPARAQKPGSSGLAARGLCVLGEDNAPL
Method in brief: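 Calcium flux read-out: kinetic fluorescence at Ex/Em=480/540, 1 s intervals over 3 min, after pin-tool compound addition to dye-loaded KISS1R-HEK293 cells. Fifteen concentrations, triplicates.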

[5] = G protein-coupled receptor (GPCR) small molecule agonists, calcium flux assay: HEK293 wild type cell line counter screen (AID 1920065)
Method in brief: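 Agonist mode; 18 h seeding at 37 C, 1 h dye load at 37 C; compounds pinned from DMSO, ATP as positive control; kinetic fluorescence 480/540 nm, 3 min, 1 s reads; 15 concentrations, triplicate.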

[6] = p53 small molecule agonists, cell-based qHTS assay with human liver microsomes (AID 1963577);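 further: p53 response element beta-lactamase reporter cells with liver microsomes plus NADPH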
Method in brief: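 Metabolically competent format: test substances, human liver microsomes and NADPH (both 0.5 mg/mL final) incubated with p53RE-bla cells 16 h at 37 C. Beta-lactamase reporter signal then quantified by fluorescence.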

[7] = p53 small molecule agonists, cell-based qHTS assay with rat liver microsomes (AID 1963578); further: potency means the concentration at half of the fitted maximal effect
Method in brief: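 Each plate received p53RE-bla cells, then compound, then rat liver microsomes and NADPH (both 0.5 mg/mL final). Plates were held 16 h at 37 C, and beta-lactamase activity was detected with LiveBLAzer over 2 h.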

[8] = p53 small molecule agonists, cell-based qHTS assay with human liver microsomes: qHTS cell viability counter screen (AID 1963579); further: nearly all actives have a fitted effect of over 45% in size
Method in brief: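 Tox21 library compounds, delivered from DMSO stocks, were tested on p53RE-bla cells together with 0.5 mg/mL human liver microsomes and 0.5 mg/mL NADPH (final) over 16 h at 37 C; CellTiter-Glo luminescence served as the cytotoxicity measure.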

[9] = p53 small molecule agonists, cell-based qHTS assay with rat liver microsomes: qHTS cell viability counter screen (AID 1963580); further: nearly all actives have a fitted effect of over 45% in size
Method in brief: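 Cytotoxicity counter screen: intracellular ATP read by CellTiter-Glo luminescence in the p53 reporter wells. HCT-116 p53RE-bla cells were treated for 16 h at 37 C alongside rat liver microsomes and NADPH, each 0.5 mg/mL final.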

[10] = p53 small molecule agonists, cell-based qHTS assay: qHTS cell viability counter screen (AID 1963581); further: nearly all actives have a fitted effect of over 45% in size
Method in brief: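 Cytotoxicity read-out: ATP-based luminescence (CellTiter-Glo, 30 min RT) measured in the same wells as the p53 reporter assay, HCT-116 p53RE-bla cells, 16 h compound exposure at 37 C.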

[11] = p53 small molecule agonists, cell-based qHTS assay (AID 1963582; active means well fitted activation curve with a large enough effect in the signal ratio in the repeat runs, not every such curve was filed as active; the % refers to the signal ratio)
Method in brief: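 Fluorescence intensity read-out of a beta-lactamase reporter under a p53 response element. Cells were exposed to DMSO-dissolved compounds for 16 h at 37 C, then developed with FRET substrate for 2 h at RT.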

[12] = biological target: 5-hydroxytryptamine receptor 2A (Homo sapiens) (UniProt P28223); assay: 5-hydroxytryptamine receptor 2A (HTR2A) small molecule antagonists, cell-based qHTS assay (AID 1963586); further: nearly all actives have a fitted effect of over 45% in size; further: potency means the concentration at half of the fitted maximal effect
Sequence of 5-hydroxytryptamine receptor 2A (Homo sapiens) (P28223 whole entry, looked up): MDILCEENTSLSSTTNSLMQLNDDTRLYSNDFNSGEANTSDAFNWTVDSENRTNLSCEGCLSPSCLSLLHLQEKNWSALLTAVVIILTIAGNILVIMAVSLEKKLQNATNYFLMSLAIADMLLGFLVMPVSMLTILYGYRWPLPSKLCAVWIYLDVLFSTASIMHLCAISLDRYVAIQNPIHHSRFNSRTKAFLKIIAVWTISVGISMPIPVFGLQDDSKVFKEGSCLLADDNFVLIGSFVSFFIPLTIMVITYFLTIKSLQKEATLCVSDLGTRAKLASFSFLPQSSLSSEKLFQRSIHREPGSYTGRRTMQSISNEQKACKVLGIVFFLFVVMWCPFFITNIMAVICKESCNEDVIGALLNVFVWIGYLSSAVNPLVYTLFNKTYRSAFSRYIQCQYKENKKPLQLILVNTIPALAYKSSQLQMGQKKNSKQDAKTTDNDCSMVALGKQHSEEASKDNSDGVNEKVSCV
Method in brief: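 CHO cells stably expressing human HTR2A were plated for 18 h at 37 C, then loaded with calcium dye for 1 h. Compounds were preincubated 5 min at room temperature before DOI (4 nM solution) was added. Kinetic fluorescence was read for 3 min.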

[13] = biological target: 5-hydroxytryptamine receptor 2A (Homo sapiens) (UniProt P28223); assay: 5-hydroxytryptamine receptor 2A (HTR2A) small molecule agonists, cell-based qHTS assay (AID 1963587); further: nearly all actives have a fitted effect of over 30% in size; further: potency means the concentration at half of the fitted maximal effect
Method in brief: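 Kinetic calcium-flux fluorescence (2 min, 1 sec intervals) after compound addition in agonist mode. HTR2A-CHO cells were cultured 18 h, then dye-loaded 1 h at 37 C.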

[14] = biological target: Muscarinic acetylcholine receptor M1 (Homo sapiens) (UniProt P11229); assay: Cholinergic receptor muscarinic 1 (CHRM1) small molecule antagonists, cell-based qHTS assay (AID 1963588); further: nearly all actives have a fitted effect of over 40% in size; further: potency means the concentration at half of the fitted maximal effect
Sequence of Muscarinic acetylcholine receptor M1 (Homo sapiens) (P11229 whole entry, looked up): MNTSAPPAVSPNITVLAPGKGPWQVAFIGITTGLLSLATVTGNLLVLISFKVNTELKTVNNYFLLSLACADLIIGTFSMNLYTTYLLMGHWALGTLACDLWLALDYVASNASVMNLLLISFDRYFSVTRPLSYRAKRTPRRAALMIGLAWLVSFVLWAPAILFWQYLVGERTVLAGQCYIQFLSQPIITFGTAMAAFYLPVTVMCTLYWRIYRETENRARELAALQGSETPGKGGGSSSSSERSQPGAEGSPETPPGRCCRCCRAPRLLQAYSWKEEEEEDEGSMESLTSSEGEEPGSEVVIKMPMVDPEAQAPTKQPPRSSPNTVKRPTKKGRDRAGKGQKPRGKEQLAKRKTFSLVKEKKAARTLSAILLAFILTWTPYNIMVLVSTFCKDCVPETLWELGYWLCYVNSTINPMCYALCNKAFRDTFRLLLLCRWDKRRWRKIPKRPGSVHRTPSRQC
Method in brief: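 Compounds were tested at 15 concentrations in three independent runs. Dye-loaded CHRM1-CHO cells were exposed 5 min at room temperature before stimulation by acetylcholine added at 50nM. Intracellular calcium was read kinetically on FDSS for 3 min.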

[15] = biological target: Muscarinic acetylcholine receptor M1 (Homo sapiens) (UniProt P11229); assay: Cholinergic receptor muscarinic 1 (CHRM1) small molecule agonists, cell-based qHTS assay (AID 1963589); further: nearly all actives have a fitted effect of over 35% in size
Method in brief: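 Calcium flux read-out: kinetic fluorescence at 1 sec intervals after pin-tool compound addition to dye-loaded CHRM1-CHO cells (human M1). Agonist mode; 15 concentrations tested in triplicate independent runs.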

[16] = cAMP Responsive Elements (CRE) small molecule agonists, cell-based qHTS assay (AID 1963590)
Method in brief: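 Beta-lactamase reporter readout: LiveBLAzer B/G FRET substrate, 2 h at room temperature, added after 3 h compound treatment of CRE-bla HEK 293T cells at 37 C/5% CO2.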

[17] = cAMP Responsive Elements (CRE) small molecule antagonists, cell-based qHTS assay (AID 1963591; active means well fitted inhibition curve with a large enough effect in the signal ratio in the repeat runs, not every such curve was filed as active; the % refers to the signal ratio)
Method in brief: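 HEK293T CRE-bla; 18 h preincubation; compound pin-transfer; NKH477 0.25 uM final, 3 h, 37 C; LiveBLAzer FRET substrate 2 h RT.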

[18] = biological target: Beta-2 adrenergic receptor (Homo sapiens) (UniProt P07550); assay: Adrenergic beta2 receptor (ADRB2) small molecule antagonists, cell-based qHTS assay (AID 1963592); further: series mostly up to about 92 µM; nearly all actives have a fitted effect of over 50% in size
Sequence of Beta-2 adrenergic receptor (Homo sapiens) (P07550 whole entry, looked up): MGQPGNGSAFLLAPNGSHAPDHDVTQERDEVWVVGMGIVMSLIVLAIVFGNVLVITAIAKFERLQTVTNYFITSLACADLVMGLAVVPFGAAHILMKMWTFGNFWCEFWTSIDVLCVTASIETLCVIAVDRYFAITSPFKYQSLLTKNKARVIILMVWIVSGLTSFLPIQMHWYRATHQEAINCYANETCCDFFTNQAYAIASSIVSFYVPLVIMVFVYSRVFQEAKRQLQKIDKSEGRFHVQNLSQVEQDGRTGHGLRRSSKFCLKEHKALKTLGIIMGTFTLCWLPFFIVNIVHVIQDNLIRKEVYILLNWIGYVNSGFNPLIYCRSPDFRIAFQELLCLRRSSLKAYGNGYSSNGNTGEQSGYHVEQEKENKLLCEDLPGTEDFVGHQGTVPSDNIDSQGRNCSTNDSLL
Method in brief: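 Assay format: CHO-ADRB2 cells, 18-20hr seeding at 37C/5% CO2, then compound plus 1nM isoproterenol agonist mix for 0.5hr RT. Homogeneous time-resolved fluorescence cAMP detection after 1hr, expressed as 665/615 nm ratio.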

[19] = biological target: D(2) dopamine receptor (Homo sapiens) (UniProt P14416); assay: Dopamine D2 receptor (DRD2) small molecule agonists, cell-based qHTS assay (AID 1963594); further: nearly all actives have a fitted effect of over 35% in size
Sequence of D(2) dopamine receptor (Homo sapiens) (P14416 whole entry, looked up): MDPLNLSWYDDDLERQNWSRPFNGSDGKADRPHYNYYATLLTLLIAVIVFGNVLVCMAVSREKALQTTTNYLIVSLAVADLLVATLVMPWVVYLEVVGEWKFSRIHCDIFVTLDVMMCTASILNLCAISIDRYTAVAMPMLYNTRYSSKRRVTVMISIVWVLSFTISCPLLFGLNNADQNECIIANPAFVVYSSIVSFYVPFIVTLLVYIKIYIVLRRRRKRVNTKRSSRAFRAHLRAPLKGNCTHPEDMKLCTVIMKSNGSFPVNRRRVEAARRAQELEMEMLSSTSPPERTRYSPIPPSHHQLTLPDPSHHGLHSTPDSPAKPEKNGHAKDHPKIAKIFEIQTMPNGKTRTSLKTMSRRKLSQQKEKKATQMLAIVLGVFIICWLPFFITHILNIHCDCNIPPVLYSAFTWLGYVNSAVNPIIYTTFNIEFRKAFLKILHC
Method in brief: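 cAMP accumulation in DRD2-HEK293 cells measured by HTRF after 1 h detection; compounds added 10 min before NKH477 (200nM […]) forskolin-analogue stimulation, 30 min at room temperature, with Ro20-1724 present at 0.1 mM final.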

[20] = biological target: D(2) dopamine receptor (Homo sapiens) (UniProt P14416); assay: Dopamine D2 receptor (DRD2) small molecule antagonists, cell-based qHTS assay (AID 1963595; active means well fitted inhibition curve with a large enough effect in the signal ratio in the repeat runs, with a control signal flat; the % refers to the signal ratio)
Method in brief: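 HTRF cAMP read-out at 665 and 620 nm emission (340 nm excitation). Antagonist mode: compounds were tested against 12 nM quinpirole in DRD2-HEK293 cells, with 200 nM NKH477 raising cAMP and 0.1 mM Ro20-1724 blocking its breakdown.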

Measured: Potency

COCCCN
inactive: all assays above

CCc1cccc(C)c1N
inactive: all assays above

Cc1cc(C)c(C)cc1C
not listed: [19]
inactive: all other assays above

CCC(O)OCCCOC (stereo not given)
inactive: all assays above

CN1C(=O)CC[C@H]1c1cccnc1
inactive: all assays above

NC(N)=S
inactive and 54.9 µM (active): [13]
inactive and 37.5 µM (active): [12]
inactive: all other assays above

CCCCCCCCCCCCCCCC(=O)O
inactive: all assays above

CC(=O)OCCOC(C)=O
inactive: all assays above

C=C[Si](OCCOC)(OCCOC)OCCOC
inactive: all assays above

Cc1ccccc1C=O
inactive: all assays above

CC1(C)NC(=O)NC1=O
inactive: all assays above

C=C(C)C(=O)OCC(C)C
inactive: all assays above

Cc1ccc(C(C)C)cc1
inactive: all assays above

CCCCOCCOCCOC(C)=O
inactive: all assays above

FC(F)(F)c1ccc(Cl)c(Cl)c1
inactive: all assays above

C[Si](C)(C)N[Si](C)(C)C
inactive: all assays above

CCCCCCCCCC
not listed: [19]
inactive: all other assays above

CC(=O)OC/C=C(\C)CCC=C(C)C
inactive: all assays above

O=C(O)c1ccc(C(=O)O)cc1
inactive: all assays above

CCCCC(=O)O
not listed: [19]
inactive: all other assays above

CC(CCl)OP(=O)(OC(C)CCl)OC(C)CCl (stereo not given)
inactive: all assays above

CCCCNC(=O)NS(=O)(=O)c1ccc(N)cc1
inactive: all assays above

c1ccc2cc3c(ccc4ccccc43)cc2c1
active: [2] 9.72 µM and 9.69 µM
not listed: [17]
inactive: all other assays above

C=C(C)C(=O)OCCC[Si](OC)(OC)OC
inactive: all assays above

Cc1cc(=O)[nH]c(C(C)C)n1
not listed: [17] | [19] | [20]
inactive: all other assays above

CC1(C)CC(N)CC(C)(CN)C1 (stereo not given)
inactive: all assays above

CC(=O)Nc1ccc(CC(=O)O)cc1
inactive and 410 nM (active): [12]
not listed: [17]
inactive: all other assays above

O=C(O)Cc1cccc2ccccc12
not listed: [19]
inactive: all other assays above

CC(C)(C)c1cccc(C(C)(C)C)c1O
231 nM (active) and inactive: [14]
inactive: all other assays above

Cc1cc(=O)oc2cc(O)ccc12
active: [7] 36.3 µM and 22.9 µM
not listed: [17]
inactive: all other assays above

NCCN1CCNCC1
inactive: all assays above
